Bioassay records from PubChem.
Most compounds without a hit are left out; they make up all but 11% or so of the library.
NPSR antagonist: qHTS Assay for Antagonists of the Neuropeptide S Receptor: cAMP Signal Transduction. Q6W5P4. CHO-NPSR cells, cAMP TR-FRET, antagonist mode. Potency, µM (highest dose often 38.3 µM), without a hit: top-dose activity change, negative = inhibition, actives largely listed as inhibitors. actives 1% (n = 220,000); active means well fitted curve in the direction sought with a large enough effect; inconclusive means small, poorly fitted or top-dose-only effect, or another doubt; inactive means no such curve, though single readings can be large; an effect the other way counts as inactive or inconclusive; further: potency means the concentration at half of the fitted maximal effect; nearly all actives have a fitted effect of over 50% in size
Target sequence (Q6W5P4 whole entry, looked up): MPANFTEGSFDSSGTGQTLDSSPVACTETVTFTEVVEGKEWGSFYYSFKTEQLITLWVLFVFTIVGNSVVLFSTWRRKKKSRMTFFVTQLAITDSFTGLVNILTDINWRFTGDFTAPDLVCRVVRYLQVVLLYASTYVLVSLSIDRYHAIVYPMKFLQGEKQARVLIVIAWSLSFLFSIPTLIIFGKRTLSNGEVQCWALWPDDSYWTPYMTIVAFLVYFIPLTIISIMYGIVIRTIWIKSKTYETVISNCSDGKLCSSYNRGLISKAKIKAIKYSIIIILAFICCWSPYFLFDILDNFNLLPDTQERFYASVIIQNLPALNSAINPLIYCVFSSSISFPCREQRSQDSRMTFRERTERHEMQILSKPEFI
IMPase cell inh: qHTS Assay for Identifying the Cell-Membrane Permeable IMPase Inhibitors. inhibition (IP1 accumulation), % at 46.1 µM. Inositol monophosphatase 1 (Rattus norvegicus), P97697. 120,000 tested, under 10 active. CHO-M1 cells, IP1 accumulation, HTRF TR-FRET ratio; active means well fitted curve in the direction sought with a large enough effect in the signal ratio, not every such curve was filed as active; inconclusive means small, poorly fitted or top-dose-only effect, or a change in a side signal; inactive means no such curve, though single readings can be large or run the other way; the % refers to the signal ratio;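 further: cells stimulated with carbachol in lithium chloride buffer; plate controls were DMSO basal wells for no effect and reference inhibitor wells for full effect; higher means more IMPase inhibition seen as more IP1 and lower FRET ratio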
Target sequence (P97697 whole entry, looked up): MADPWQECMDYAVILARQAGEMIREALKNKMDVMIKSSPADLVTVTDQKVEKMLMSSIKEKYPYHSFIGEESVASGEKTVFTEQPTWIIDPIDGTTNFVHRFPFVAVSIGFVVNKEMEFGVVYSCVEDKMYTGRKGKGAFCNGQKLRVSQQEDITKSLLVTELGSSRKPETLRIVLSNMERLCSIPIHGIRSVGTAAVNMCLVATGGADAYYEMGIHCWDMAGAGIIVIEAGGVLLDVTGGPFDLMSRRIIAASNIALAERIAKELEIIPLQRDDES
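Seeded CHO-M1 cells were dosed with compound at up to 46 uM, stimulated with carbachol for 30 min, then lysed in IP-One detection reagents. Higher IP1 lowers the TR-FRET signal.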
PNC assembly inh: High Content Assay for Compounds that inhibit the Assembly of the Perinucleolar Compartment | PC3M PTB-GFP, PNC prevalence imaging, 16 h; stronger effect = lower value | actives 3.1% (n = 140,000) | activity change (PNC), negative = inhibition, % at 10 µM | AID 2417, 2010;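 active means readout at or below -70, meaning at least 70% loss of cells showing the perinucleolar compartment, a nuclear body marking cancer cells; inconclusive means readout between -30 and a set limit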;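 further: plate controls were DMSO wells for no effect and camptothecin positive control wells for full effect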
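PC3M cells stably expressing PTB-GFP, 750–1000 cells/well, treated 16 h at 37 °C with compound (23 nl of library stock), in duplicate. After paraformaldehyde fixation and Hoechst stain, imaged at 20x; PNC prevalence scored by image analysis.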
HPGD inh: qHTS Assay for Inhibitors of HPGD (15-Hydroxyprostaglandin Dehydrogenase); 15-hydroxyprostaglandin dehydrogenase [NAD(+)] (Homo sapiens), P15428; purified HPGD, NADH fluorescence kinetic, PGE2 substrate; Potency, µM, without a hit: at the top dose activity change, negative = inhibition, hits mostly inhibitors; actives 4.3% (n = 150,000); further: potency means the concentration at half of the fitted maximal effect
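NADH formation kinetics: reaction with 30 uM PGE2 and 1 mM NAD+ (final), 20 nM enzyme, Tris-HCl pH 8 with Tween 20, after 15 min compound preincubation at room temperature. Fluorescence change, last versus first of five reads.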
ALDH1A1 block: qHTS Assay for Inhibitors of Aldehyde Dehydrogenase 1 (ALDH1A1). Purified ALDH1A1, NADH fluorescence, propionaldehyde substrate. Potency, µM (series often up to 75.3 µM), for inactives: top-dose activity, negative = inhibition, usual class: inhibitors. Aldehyde dehydrogenase 1A1 (Homo sapiens), P00352. actives 7.3% (n = 220,000);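 further: potency means the concentration at half of the fitted maximal effect; plate controls were no enzyme wells and a reference inhibitor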
IMPase Li inh: qHTS Assay for Identifying the Cell-Membrane Permeable IMPase Inhibitors: Potentiation with Lithium; CHO-M1 cells, IP1 TR-FRET (IP-One), carbachol + lithium; Potency, µM (doses to about 59.4 µM), for the others: at the top dose activity, negative = IMPase inhibition, most hits filed as inhibitors; actives 0.35% (n = 210,000); AID 1457, 2008; active means well fitted curve in the direction sought with a large enough effect; inconclusive means small, poorly fitted or top-dose-only effect, or another doubt; inactive means no such curve, though single readings can be large; an effect the other way counts as inactive or inconclusive;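 further: IP1 builds up when IMPase is blocked and the TR-FRET signal falls; potency means the concentration at half of the fitted maximal effect; plate controls were basal vehicle for no effect and high inhibitor control for full effect; nearly all actives have a fitted effect of over 50% in size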
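Lithium-sensitised IP1 accumulation assay; M1-expressing CHO cells treated 30 min at 37C with compound. Competitive antibody detection by time-resolved FRET followed a 10 min room-temperature lysis step.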
An asterisk follows results filed as active; [ ] = dose if it differs, or a comment. Unless noted, the call rests on the fitted dose curve; in most records, active means well fitted inhibition curve with a large enough effect (not every such curve was filed as active); inconclusive means small, poorly fitted or top-dose-only effect, or another doubt; inactive means no such curve, though single readings can be large or run the other way. Unless noted, on the % scale 0 is the no-effect control and ±100 the full control effect.

For O=C(Nc1ccc(CN2CCOCC2)cc1)c1ccc(N2CCCC2)c([N+](=O)[O-])c1 the results were NPSR antagonist -4%, ALDH1A1 block 11µM* and IMPase Li inh 7%.
Screening COc1ccc(-n2c(C)n[nH]c2=O)cc1OC returned NPSR antagonist -6%[46.1 µM], IMPase cell inh -1, PNC assembly inh inconclusive, HPGD inh -4%, ALDH1A1 block 11% and IMPase Li inh -8%[38.3 µM].
Screening CCOc1ccc2[nH]c(=O)c(CN(Cc3ccco3)C(=O)c3ccc(Br)cc3)cc2c1 returned NPSR antagonist inconclusive, IMPase cell inh -14, PNC assembly inh 32, HPGD inh -20%, ALDH1A1 block 4.5µM* and IMPase Li inh 6%[38.3 µM].
Screening NNC(=O)CCN1CCCCC1 returned NPSR antagonist 12%, ALDH1A1 block 15% and IMPase Li inh -2%.
For CCOc1cc(C(=O)Nc2c(NC)c3ccccc3oc2=O)cc(OCC)c1OCC the results were IMPase cell inh 2.
COc1ccc2nc(SCC(C)=O)c(C#N)cc2c1 was read as NPSR antagonist -8%, PNC assembly inh inconclusive, HPGD inh -20%, ALDH1A1 block 3% and IMPase Li inh 14%.
CCC(=O)c1ccc(OCCn2cncn2)cc1 was read as NPSR antagonist 4%[46.1 µM], IMPase cell inh 8, PNC assembly inh 22, HPGD inh -7%, ALDH1A1 block 5% and IMPase Li inh 24%[38.3 µM].
For C=CCc1cccc2cc(C(=O)Nc3ccc(F)cc3)c(=O)oc12 the results were NPSR antagonist 9%, PNC assembly inh 13, HPGD inh -12%, ALDH1A1 block 13% and IMPase Li inh 0%.
`CC(C)(C)OC(=O)NCC(=O)Oc1cc2oc(=O)cc(-c3ccccc3)c2cc1Cl` gave NPSR antagonist -1%, PNC assembly inh inconclusive, HPGD inh inconclusive, ALDH1A1 block 25µM* and IMPase Li inh -11%.
`Cn1cnnc1SCC(=O)c1ccc2c(c1)OCCO2` gave NPSR antagonist -4%[46.1 µM], IMPase cell inh -7, PNC assembly inh 14, HPGD inh -22%, ALDH1A1 block 8.9µM* and IMPase Li inh 13%[38.3 µM].
For Nc1cc(N)nc(CS)n1 the results were NPSR antagonist -19%.
`COc1ccc(C(=O)NNC(=O)C(C)NC(=O)c2ccccc2NC(=O)c2ccco2)cc1` (stereo not given) gave NPSR antagonist 18%, IMPase cell inh 4, PNC assembly inh -93*, HPGD inh -15%, ALDH1A1 block 2% and IMPase Li inh -5%.
`O=[N+]([O-])c1ccc(O)c(/C=N/Nc2ccccn2)c1` gave NPSR antagonist -8%, IMPase cell inh 4, PNC assembly inh 45, HPGD inh -9%, ALDH1A1 block -3% and IMPase Li inh 9%.
`S=C(NCCSCc1c(Cl)cccc1Cl)Nc1ccccc1` gave NPSR antagonist -17%[46.1 µM], IMPase cell inh 9, PNC assembly inh -29, HPGD inh 25µM*, ALDH1A1 block inconclusive and IMPase Li inh 3%[38.3 µM].
CCCCn1c(SCC(=O)N2CCN(c3ccccc3)CC2)nc2ccsc2c1=O was read as NPSR antagonist inconclusive, IMPase cell inh 7, PNC assembly inh -112* and ALDH1A1 block inconclusive.
For COc1ccc2c(c1)-c1nc(/N=C/c3ccccc3O)sc1CC2 the results were NPSR antagonist 12%, PNC assembly inh 23, HPGD inh -14%, ALDH1A1 block 28µM* and IMPase Li inh -1%.
`CCOC(=O)CNC(=O)c1cc(C)oc1C` gave NPSR antagonist -19%[46.1 µM], IMPase cell inh 10, PNC assembly inh 0, HPGD inh -12%, ALDH1A1 block 0.063µM* and IMPase Li inh 24%[38.3 µM].
`COc1ccc(NC(=O)c2cc3c(s2)CCC3)cc1S(=O)(=O)N1CCOCC1` gave NPSR antagonist 1%[46.1 µM], IMPase cell inh 6, PNC assembly inh 21, HPGD inh -19%, ALDH1A1 block 0.56µM* and IMPase Li inh 13%[38.3 µM].
Screening CCCCC(O)(CCN1CCOCC1)c1ccc(Cl)cc1 (stereo not given) returned NPSR antagonist 9%[46.1 µM], IMPase cell inh 16, PNC assembly inh 41, HPGD inh -1%, ALDH1A1 block 28µM* and IMPase Li inh 52%[38.3 µM].
For CC1(C)N=C(SCC(=O)Nc2ccc(Cl)cc2Cl)C(c2ccccc2)=N1 the results were NPSR antagonist inconclusive, IMPase cell inh 11, PNC assembly inh -24, HPGD inh -13%, ALDH1A1 block inconclusive and IMPase Li inh 36%[38.3 µM].
`O=C(Nc1ccc(CN2CCOCC2)cc1)c1ccc(-c2cc(Cl)ccc2Cl)o1` gave NPSR antagonist -4%[46.1 µM], IMPase cell inh 6, PNC assembly inh -3, HPGD inh inconclusive, ALDH1A1 block inconclusive and IMPase Li inh 39%[38.3 µM].
Cc1ccc(NC2=C/C(=N/S(=O)(=O)c3cccs3)c3ccccc3C2=O)cc1C was read as NPSR antagonist -7%, PNC assembly inh -5, HPGD inh -6%, ALDH1A1 block 3% and IMPase Li inh 22%.
`COc1ccccc1OC(=O)c1ccc(S(=O)(=O)N(C)C)cc1` gave NPSR antagonist -10%[46.1 µM], IMPase cell inh 1, PNC assembly inh 34, HPGD inh -1%, ALDH1A1 block 7% and IMPase Li inh 8%[38.3 µM].
`Cc1nc(SCC(=O)Nc2nc3ccccc3s2)c(C#N)c(C)c1C` gave NPSR antagonist -38%, PNC assembly inh 16, HPGD inh 28µM*, ALDH1A1 block inconclusive and IMPase Li inh 4%.
Screening COc1cc(/C=N/Nc2snc(SC)c2C#N)ccc1O returned NPSR antagonist -16%[46.1 µM], IMPase cell inh -5, PNC assembly inh -13, HPGD inh inconclusive, ALDH1A1 block 1% and IMPase Li inh 0%[38.3 µM].
Screening Fc1ccc(CSc2nncn2NC/C=C/c2ccccc2)cc1 returned NPSR antagonist 1%[46.1 µM], IMPase cell inh -9[1.84 µM], PNC assembly inh -83*, HPGD inh 0%, ALDH1A1 block 4% and IMPase Li inh -3%[38.3 µM].
`C/C=C/c1ccc(OCCCCOc2c(OC)cccc2OC)c(OC)c1` gave NPSR antagonist -17%, PNC assembly inh 43, HPGD inh inconclusive, ALDH1A1 block -8% and IMPase Li inh -3%.
For COc1ccc(C(=O)/C=C/c2ccc(N3CCCCC3)c([N+](=O)[O-])c2)c(OC)c1 the results were NPSR antagonist -45%, IMPase cell inh 9, PNC assembly inh -27, HPGD inh -24%, ALDH1A1 block 20µM* and IMPase Li inh -3%.
For CCNc1nc(NC(C)(C)C)nc(Oc2ccc(=O)n(C)n2)n1 the results were IMPase cell inh 0.
